# A selection: hits, their analogues and other compounds. The true share with any hit is near 3.6%.
# mHTT CaM bind: mHTT-calmodulin interaction abrogation; AlphaScreen His-mHTT/GST-CaM binding, luminescence; inhibition, % at 15 µM; AID 1671202; P42858; 190,000 tested, 3.6% active;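 also: 0% = both proteins with DMSO and 100% = one protein alone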
# Pf apPOL inh: Pf-apPOL DNA polymerase inhibition; Recombinant Pf-apPOL, molecular beacon fluorescence, 1.5 h; inhibition, % at 10 µM; 210,000 tested, 0.25% active; AID 1794808
# Active calls of the source: *; x = not tested or not shown. Rule as the data show it: active = inhibition above about 50%; inactive = the rest.
SMILES,mHTT CaM bind,Pf apPOL inh
COc1ccc(C=C2Oc3c(ccc4c3CN(c3ccc5c(c3)OCCO5)CO4)C2=O)cc1OC,3,3
CC(C)c1noc(C2CCCN2Cc2ccccn2)n1 (stereo unspecified),57*,-5
CN(C)c1ccc(CCCNS(=O)(=O)Cc2cccc(Cl)c2)cc1,43,-27
CC(C)(C)c1ccc(C=C2SC(=S)N(CCC(=O)O)C2=O)cc1,34,1
Cc1oc(C2CCN(C(=O)Nc3ccc(Cl)cc3F)CC2)nc1C(=O)N(C)C,-3,-3
Cc1ccc(C(=O)N2CCC(c3nc(C(=O)N4CCCCC4)c(C)o3)CC2)s1,11,4
COc1cc2c(cc1N)OCO2,54*,x
Cc1ccc(C(=O)N2CCc3c(c(C(=O)NCc4ccccc4)nn3C)C2)cc1,75*,-2
O=C(c1csc(-c2ccncc2)n1)N1CCN(c2cccc(C(F)(F)F)c2)CC1,63*,2
CCOc1ccc(C2CC(c3cccc(OC)c3)n3nc(N)nc3N2)cc1 (stereo unspecified),16,-5
Cc1ccc2oc(-c3cc(NC(=O)c4ccccc4C)ccc3O)nc2c1,2,-2
N#CC1=C(N)SC(N)=C(C#N)C1c1cccc(Cl)c1,74*,4
COc1cc(/C=C/c2nc(-c3ccccc3O)n(-c3ccccc3)n2)ccc1O,88*,-8
CN(C)c1ccc(C(=O)N2CCC(c3cnn(-c4ccc(F)cc4)c3)CC2)cc1,4,-1
CCCc1c(C)nc2c(C(=O)NCc3ccc(OC)cc3)c[nH]n2c1=O,10,-1
CCOc1cc(Nc2ccc(NC(=O)c3ccco3)cc2)nc(C)n1,4,-10
COc1ccc(Oc2cncnc2-c2ccc(OCc3ccccc3)cc2O)cc1,0,4
Cc1ccc(-c2nnc(Cc3nc(C(C)(C)C)no3)o2)cc1,-10,-2
O=C(COc1ccccc1)N1CCC(CNC(=O)C2(c3ccc(F)cc3)CC2)CC1,-3,-5
O=C(O)c1ccccc1N=Cc1nc(-c2ccccc2F)oc1O,9,96*
O=S(=O)(NC1CCCCCC1)c1ccc2nc(-c3ccccc3)[nH]c2c1,8,-13
O=C(NCc1ccc(F)cc1Cl)C1CCCN(c2nc3ccccc3o2)C1 (stereo unspecified),1,-10
O=[N+]([O-])c1cc(CN2CCN(c3ccccc3)CC2)c(O)c2ncccc12,100*,2
Cc1nc(C)n2ccn(Cc3ccncc3)c(=O)c12,-5,-5
Cc1ccc(C(=O)N2CCCCC2)cc1C,-6,5
SMILES,mHTT CaM bind,Pf apPOL inh
CC(C)N(C)C(=O)Cc1ccc(N)cc1,1,-6
O=C1CCCC2=C1C(c1ccccc1)C1C(=O)c3ccccc3C1=N2 (stereo unspecified),37,4
CC(C)C(=O)N1CCC(c2nc(CNC(=O)C3CCC3)cs2)CC1,-15,-4
O=C(CN1C(=O)C(c2ccc(F)cc2)=NC12CCCCC2)Nc1ccc(Cl)cc1,77*,-10
CNC(=O)c1ccc2c(c1)CCN2C(=O)C1CC1,0,-7
CN1C(=O)CCC2(CNC(=O)c3cc(Cl)ccc3F)CCCC12 (stereo unspecified),-10,-3
Cc1ccccc1C(=O)CC(=O)c1ccccc1O,50*,-2
O=C(NCc1ccccc1)N1CC2CCCN2c2ccccc21 (stereo unspecified),83*,0
C[C@@H]1C(c2cccc(Cl)c2)=NN(c2ccc(Br)cc2)[C@H]1C(=O)N1CCOC1=O,57*,-1
O=C1NC2(CCN(C(=O)c3cc(F)cc(F)c3)CC2)Nc2cc(Cl)ccc21,-6,-6
Cc1noc(-c2nn(C)c3c2CN(S(=O)(=O)c2ccc(C(C)C)cc2)CC3)n1,12,-1
Cc1nnsc1C(=O)NNC(=O)C1CCCCC1,x,-8
COc1cccc(-c2nc(C3CCN(C(=O)c4cccc(N(C)C)c4)CC3)no2)c1,53*,3
